# This excerpt belongs to a sample that is enriched for the strongest signals.
# Key:
# Assay in all cases: glycan array binding signal (z-score within array); higher = stronger binding
# Details in all cases: glycan notation: IUPAC condensed, linker removed
# Glc(a1-2)Glc = biological target: Glc(a1-2)Glc
# In short: (§1)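 The binding signal is a Z-score computed within each array and averaged over linkers. Arrays of the same protein sequence at different concentrations or buffers were also averaged together. Data originate from 3228 arrays in the Consortium for Functional Glycomics database, kept only where the protein sequence was available.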
# [1] = biological target: Glc(a1-6)Glc(a1-6)Glc(a1-6)Glc(a1-6)Glc(a1-6)Glc
# In short: as §1
# Glc(b1-2)Glc(b1-2)Glc = biological target: Glc(b1-2)Glc(b1-2)Glc
# In short: as §1
# [2] = biological target: Glc(b1-2)Glc(b1-2)Glc(b1-2)Glc(b1-2)Glc(b1-2)Glc(b1-2)Glc(b1-2)Glc(b1-2)Glc
# In short: as §1
# [3] = biological target: Glc(b1-3)Glc(b1-3)Glc(b1-3)Glc(b1-3)Glc(b1-3)Glc(b1-3)[Glc(b1-6)]Glc(b1-3)Glc(b1-3)Glc
# In short: as §1
# [4] = biological target: Glc(b1-4)Glc(b1-4)Glc(b1-3)Glc(b1-4)Glc(b1-4)Glc(b1-3)Glc
# In short: as §1
# Glc(b1-6)Glc(b1-6)Glc = biological target: Glc(b1-6)Glc(b1-6)Glc
# In short: as §1
# [5] = biological target: Man(b1-4)Man(b1-4)Man(b1-4)Man(b1-4)Man
# In short: as §1
# Glc(a1-2)Glc(a1-2)Glc = biological target: Glc(a1-2)Glc(a1-2)Glc
# In short: as §1
# [6] = biological target: Glc(a1-4)Glc(a1-4)Glc(a1-4)Glc(a1-4)Glc(a1-4)Glc(a1-4)Glc(a1-4)Glc(a1-4)Glc(a1-4)Glc
# In short: as §1
# [7] = biological target: Glc(b1-2)Glc(b1-2)Glc(b1-2)Glc(b1-2)Glc
# In short: as §1
# [8] = biological target: Glc(b1-2)Glc(b1-2)Glc(b1-2)Glc(b1-2)Glc(b1-2)Glc(b1-2)Glc(b1-2)Glc(b1-2)Glc(b1-2)Glc(b1-2)Glc
# In short: as §1
# [9] = biological target: Glc(b1-3)[Glc(b1-6)]Glc(a1-3)Glc(b1-3)[Glc(b1-6)]Glc
# In short: as §1
# [10] = biological target: Glc(b1-4)Glc(b1-4)Glc(b1-3)Glc
# In short: as §1
# [11] = biological target: Glc(b1-4)Glc(b1-4)Glc(b1-4)Glc(b1-4)Glc
# In short: as §1
# [12] = biological target: Glc(b1-4)Glc(b1-4)Glc(b1-4)Glc(b1-4)Glc(b1-4)Glc(b1-4)Glc(b1-4)Glc(b1-4)Glc(b1-4)Glc
# In short: as §1
# [13] = biological target: Glc(b1-4)Glc(b1-4)Glc(b1-4)Glc(b1-4)Glc(b1-4)Glc(b1-4)Glc(b1-4)Glc(b1-4)Glc(b1-4)Glc(b1-4)Glc(b1-4)Glc(b1-4)Glc
# In short: as §1
# [14] = biological target: Glc(b1-6)Glc(b1-6)Glc(b1-6)Glc(b1-6)Glc(b1-6)Glc(b1-6)Glc(b1-6)Glc(b1-6)Glc(b1-6)Glc
# In short: as §1
# [15] = biological target: Glc(a1-2)Glc(a1-2)Glc(a1-2)Glc(a1-2)Glc(a1-2)Glc(a1-2)Glc(a1-2)Glc(a1-2)Glc
# In short: as §1
# [16] = biological target: Glc(a1-3)Glc(a1-3)Glc(a1-3)Glc(a1-3)Glc(a1-3)Glc(a1-3)Glc(a1-3)Glc(a1-3)Glc(a1-3)Glc(a1-3)Glc(a1-3)Glc
# In short: as §1
# [17] = biological target: Glc(a1-4)Glc(a1-4)Glc(a1-4)Glc
# In short: as §1
# [18] = biological target: Glc(a1-4)Glc(a1-4)Glc(a1-4)Glc(a1-4)Glc(a1-4)Glc
# In short: as §1
# [19] = biological target: Glc(a1-4)Glc(a1-4)Glc(a1-4)Glc(a1-4)Glc(a1-4)Glc(a1-4)Glc(a1-4)Glc
# In short: as §1
# [20] = biological target: Glc(a1-4)Glc(a1-4)Glc(a1-4)Glc(a1-4)Glc(a1-4)Glc(a1-4)Glc(a1-4)Glc(a1-4)Glc(a1-4)Glc(a1-4)Glc(a1-4)Glc
# In short: as §1
# [21] = biological target: Glc(b1-3)Glc(b1-3)Glc(b1-3)Glc(b1-3)Glc(b1-3)Glc
# In short: as §1
# [22] = biological target: Glc(b1-3)Glc(b1-3)Glc(b1-3)Glc(b1-3)Glc(b1-3)Glc(b1-3)Glc(b1-3)Glc
# In short: as §1
# Glc(b1-4)Glc(b1-4)Glc = biological target: Glc(b1-4)Glc(b1-4)Glc
# In short: as §1
# [23] = biological target: Glc(b1-4)Glc(b1-4)Glc(b1-4)Glc(b1-4)Glc(b1-4)Glc(b1-4)Glc(b1-4)Glc(b1-4)Glc
# In short: as §1
binder,measurement,setting,value
"Cel5A (Clostridium thermocellum), P16218 (protein) AVGEKMLDDFEGVLNWGSYSGEGAKVSTKIVSGKTGNGMEVSYTGTTDGYWGTVYSLPDGDWSKWLKISFDIKSVDGSANEIRFMIAEKSINGVGDGEHWVYSITPDSSWKTIEIPFSSFRRRLDYQPPGQDMSGTLDLDNIDSIHFMYANNKSGKFVVDNIKLIGATSDPTPSIKHGDLNFDNAVNSTDLLMLKRYILKSLELGTSEQEEKFKKAADLNRDNKVDSTDLTILKRYLLKAISEIPI",glycan array binding signal (z-score),Glc(a1-2)Glc,-0.143
same,glycan array binding signal (z-score),[1],-0.143
same,glycan array binding signal (z-score),Glc(b1-2)Glc(b1-2)Glc,-0.143
same,glycan array binding signal (z-score),[2],-0.143
same,glycan array binding signal (z-score),[3],0.047
same,glycan array binding signal (z-score),[4],4.62
same,glycan array binding signal (z-score),Glc(b1-6)Glc(b1-6)Glc,-0.143
same,glycan array binding signal (z-score),[5],0.04
"Unk16A (Cellvibrio mixtus), Q336L6 (protein) VAYNTTGASSSAASSSAPSSASSSSSSAAPVLLSQGRPVTASSNFQPAANAVDGNGGTRWESTHGVSPSWIMVDLGSSKNLSQVIIDWEAANAANYLVQASNNGMSWTTLKIITTGAFGDRTDTHSVAGNYRYVRIYATARSAGNQWGYSIWELKITGN",glycan array binding signal (z-score),Glc(a1-2)Glc(a1-2)Glc,-0.668
same,glycan array binding signal (z-score),[6],-0.662
same,glycan array binding signal (z-score),[7],2.23
same,glycan array binding signal (z-score),[2],3.49
same,glycan array binding signal (z-score),[8],2.77
same,glycan array binding signal (z-score),[9],4.32
same,glycan array binding signal (z-score),[10],-0.192
same,glycan array binding signal (z-score),[11],-0.479
same,glycan array binding signal (z-score),[12],-0.167
same,glycan array binding signal (z-score),[13],-0.398
same,glycan array binding signal (z-score),Glc(b1-6)Glc(b1-6)Glc,-0.248
same,glycan array binding signal (z-score),[14],0.062
"Pul13 (Thermotoga maritima), O33840 (protein) ETTIVVHYHRYDGKYDGWNLWIWPVEPVSQEGKAYQFTGEDDFGKVAVVKLPMDLTKVGIIVRLNEWQAKDVAKDRFIEIKDGKAEVWILQGVEEIFYEKP",glycan array binding signal (z-score),[15],-0.351
same,glycan array binding signal (z-score),[16],-0.3
same,glycan array binding signal (z-score),[17],2.43
same,glycan array binding signal (z-score),[18],3.61
same,glycan array binding signal (z-score),[19],4.12
same,glycan array binding signal (z-score),[20],3.44
same,glycan array binding signal (z-score),[21],-0.351
same,glycan array binding signal (z-score),[22],-0.351
same,glycan array binding signal (z-score),Glc(b1-4)Glc(b1-4)Glc,-0.351
same,glycan array binding signal (z-score),[23],-0.351
same,glycan array binding signal (z-score),[14],-0.351

# — the supplement of paper PMC8728848
